# According to publication PMC5540273 (PLoS ONE, 2017):
# Test system: T1, CDC2L5
# T1 construct: gene CDK13
# Conditions: concentration: 1 μM, replicates: in singlicate; n = 1
# 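Also: KINOMEscan kinase panel screen.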
row,Compound,%Inh [%]
1,O=C(Nc1n[nH]c2nc(-c3ccccc3O)ccc12)C1CC1 [SB-711880],11
2,N#CC1(c2cccc(C(=O)Nc3cccc(Oc4ccc5nc(NC(=O)C6CC6)sc5n4)c3)c2)CC1,6
3,Cl.Cl.NCC(NC(=O)c1cc(-c2cccnc2)c(-c2ccnc3[nH]ccc23)s1)c1ccccc1 (centres unmarked) [GSK1323434],0
4,COc1cccc(C2=C(Nc3cccc(O)c3)C(=O)NC2=O)c1 [SB-390771],0
5,Fc1cc(Cl)ccc1Nc1ccnc2cc(-c3ccc(CN4CCSCC4)o3)ccc12 [GW560106],0
6,O=C(O)C(F)(F)F.O=c1[nH]ccc2nc(N[C@@H]3CCNC3)nc(Nc3ccc4c(c3)S(=O)(=O)CC4)c12 [GSK2181306],0
7,Cc1ccccc1CC(=O)N1CCc2cc(-c3cn(C)c4ncnc(N)c34)ccc21 [GSK2603346],0
8,O=C(Nc1n[nH]c2nc(-c3ccccc3)ccc12)C1CC1 [SB-708999],27
9,CN(c1ccc(NC(=O)Nc2cccc(Cl)c2)cc1)c1ccnc(N)n1.Cl [GW830707],43
10,CN(C)CCOc1ccc(-c2cc(-c3ccc(Cl)c(O)c3)c(-c3ccncc3)[nH]2)cc1.Cl.Cl [SB-684387],0
11,Cc1ccc(Nc2ccnc(Nc3ccc(C)c(F)c3)n2)cc1O.Cl [GW582868],0
12,CN(c1ccc(NC(=O)N2CCN(CCCN3CCOCC3)CC2)cc1)c1ccnc(Nc2ccc(CS(C)(=O)=O)cc2)n1.Cl [GW830899],0
13,Nc1ncnc2scc(-c3ccc(NC(=O)Cc4cc(F)ccc4F)cc3)c12.O=C(O)C(F)(F)F [SB-731254-M],0
14,CC(C)c1nc(-c2cccc(NS(=O)(=O)c3c(F)cccc3F)c2)c(-c2ccnc(Nc3ccc(N4CCOCC4)nc3)n2)s1.Cl [GSK1723980],79
15,Cl.N#CCc1ccc(Nc2nccc(Nc3ccc(Oc4ccccc4)cc3)n2)cc1 [GW639905],0
16,CNc1nccc(-c2ccc3c(N)n[nH]c3c2)n1 [GSK2206003],0

row,Compound,%Inh [%]
1,COC(=O)Nc1nc2ccc(Oc3ccc(NC(=O)Nc4cc(C(F)(F)F)ccc4F)cc3)cc2[nH]1.Cl [GW654607],6
2,O=C(O)C(F)(F)F.O=c1[nH]ccc2nc(N[C@@H]3CCNC3)nc(Nc3cc(Cl)cc(Cl)c3)c12 [GSK2188764],0
3,Cl.O=C(Nc1ccc(Oc2ccc3[nH]c(NC(=O)c4ccco4)nc3c2)cc1)Nc1cc(C(F)(F)F)ccc1F [GW683134],0
4,c1ccc(Oc2ccc(Nc3ccnc4cc(-c5ccc(CN6CCCCC6)o5)ccc34)cc2)nc1 [GW567143],0
5,NCCC(NC(=O)c1cc(Br)c(-c2ccnc3[nH]ccc23)s1)c1ccccc1.O=C(O)C(F)(F)F.O=C(O)C(F)(F)F (centres unmarked) [GSK1307810],0
6,COc1ccc(NC(=O)c2ccoc2)cc1-c1ccc(C(=O)NCC2CC2)cc1 [GW810437],16
7,CCn1c(-c2nonc2N)nc2c(-c3ccccc3)ncc(OCCCN)c21.O=C(O)C(F)(F)F.O=C(O)C(F)(F)F [GSK260205],0
8,CS(=O)(=O)c1cccc(CNc2nc(Nc3ccc4c(c3)CCC(=O)N4)ncc2C(F)(F)F)c1,0
9,O=C(Nc1c(F)cccc1F)c1cc(C(=O)c2ccccc2F)c[nH]1 [GSK1326180],0
10,O=C(Nc1n[nH]c2nc(-c3cccc(O)c3)ccc12)C1CC1 [SB-711805],46
11,Cc1ccc(O)cc1Nc1ccnc2ccc(C(C)(C)C)cc12 [GW856805],36
12,Cc1cccc(Nc2nc(NCCN)ncc2C(N)=O)c1 [GSK1292139],0
13,Cn1cc(-c2ccc3c(c2)CCN3C(=O)Cc2cc(F)cc(C(F)(F)F)c2)c2c(N)ncnc21 [GSK2635225],0
14,CC(C)c1nc(-c2ccc(F)c(NS(=O)(=O)c3c(F)cccc3F)c2)c(-c2ccnc(Nc3ccc(N4CCOCC4)nc3)n2)s1 [GSK1804250],0
15,CC(C)NCC(Cc1ccccc1)NC(=O)c1cc(Br)c(-c2ccnc3[nH]ccc23)s1.Cl.Cl (centres unmarked) [GSK1383281],0
16,COc1cccc(CC(=O)N2CCc3cc(-c4cn(C)c5ncnc(N)c45)ccc32)c1 [GSK2608899],0
